Test results taken from PubChem BioAssay.
Inconclusive results are not listed. Active and inactive are the calls of the source.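 The calls were made as follows, unless noted: active = RAM network inhibition above 8.4% in each of two replicates, 3 SD over the compound average; inconclusive = above 8.4% inhibition in only one replicate; inactive = 8.4% inhibition or less in each replicate.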

Columns and labels:
[1] = S. cerevisiae growth inhibition in permissive medium (OD615), pilot counter-assay for S. cerevisiae lifespan shortening project, permissive growth control (AID 705;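 active = growth inhibition above 25% in both replicates, a cutoff set 3 SD above the mean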); details: OD615, 24 h, at 10 µM, stronger effect = higher value
[2] = S. cerevisiae growth inhibition in restrictive medium, OD615, pilot screen, restrictive growth control, yeast lifespan reduction project (AID 706;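 active = growth inhibition above a set limit, 3 SD over mean compound inhibition, in both replicates, cut at about 43% in these data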;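 also: modified DeaD lifespan yeast strain shifted to restrictive glucose medium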); details: OD615, 48 h, at 10 µM, stronger effect = higher value
[3] = doxorubicin toxicity protection in MRP-1 cells – H69AR cells, CellTiter-Glo, duplicate, MRP-1 activator project, pilot screen (AID 807;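 active = viability increase at or above a cutoff of the median across tested compounds plus 3 SD, cut at about 8.5% in these data, passing the limit was not always enough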;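 also: compound pretreatment 18-22 h then 72 h combined with doxorubicin; 0% = doxorubicin alone and 100% = vehicle without doxorubicin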); details: H69AR viability with doxorubicin, CellTiter-Glo luminescence; at 10 µM; stronger effect = higher value
[4] = viability of HCT116 without oncogenic beta-catenin – human colon tumor cells, pilot screen (AID 823;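 active = cell viability at or below a set limit in both duplicate runs, the limit being the all-compound median minus 4 SD, cut at about 23% in these data, passing the limit was not always enough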;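 also: 0% = wells killed by 20 µM Hyamine and 100% = untreated DMSO cell wells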); details: HCT116 beta-catenin knockout viability, CellTiter-Glo, 60 h; at 10 µM; stronger effect = lower value
[5] = viability of PTEN-null HCT116 cells – cell-based, HCT116 clonal line, CellTiter-Glo, pilot screen (AID 824;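 active = viability at or below 27.92% in each of two runs, the all-compound median minus 4 SD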;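 also: 0% = 20 µM Hyamine control and 100% = vehicle cell control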); details: HCT116 PTEN-deleted viability, 60 h, at 10 µM, stronger effect = lower value
[6] = RAM pathway blockade in budding yeast – dse1pr::URA3 reporter, 5-FOA selection, pilot screen (AID 869;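 active = inhibition over a set limit, the all-compound mean plus 3 SD, in both replicate runs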;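 also: 0% = DMSO wells with no growth and 100% = 10 µM 1-NA-PP1 with full growth; RAM network block rescues cells from 5-FOA so hits raise OD615 growth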); details: S. cerevisiae dse1pr::URA3 5-FOA growth, OD615, 2 d, at 10 µM, stronger effect = higher value
[7] = RAM signaling pathway blockade in yeast – S. cerevisiae, Pdr1DBD-CYC8 efflux-inhibited sensitized strain, primary screen (AID 1298);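 also: 0% = DMSO untreated cells without growth and 100% = 10 µM 1-NA-PP1 full growth; higher means more yeast growth rescued from 5-FOA killing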; details: S. cerevisiae cbk1-as DSE1-URA3 strain, 5-FOA growth OD615, 2 d; at 50 µM; stronger effect = higher value
[8] = target: Pantothenate synthetase (Mycobacterium tuberculosis (strain ATCC 25618 / H37Rv)) (UniProt P9WIL5); experiment: Coupled enzyme confirmation of inhibitors against recombinant Mtb PanC (AID 375; call rule not given here;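 also: 0% = full reaction with vehicle and 100% = no enzyme background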); details: coupled enzyme assay; at 10 µM, stronger effect = higher value
Sequence of Pantothenate synthetase (Mycobacterium tuberculosis (strain ATCC 25618 / H37Rv)) (P9WIL5 whole entry, looked up): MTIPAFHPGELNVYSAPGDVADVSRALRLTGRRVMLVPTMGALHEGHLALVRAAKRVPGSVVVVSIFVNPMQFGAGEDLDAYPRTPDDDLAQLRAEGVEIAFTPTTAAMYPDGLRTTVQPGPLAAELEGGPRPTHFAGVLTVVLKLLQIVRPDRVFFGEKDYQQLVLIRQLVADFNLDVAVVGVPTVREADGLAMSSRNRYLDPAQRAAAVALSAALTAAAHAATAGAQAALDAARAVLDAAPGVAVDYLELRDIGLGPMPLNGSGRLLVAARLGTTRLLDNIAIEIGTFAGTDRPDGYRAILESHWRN

[9] = Her2 expression decrease, cell viability multiplex – SKBR3 breast tumor cells, AlphaScreen, ATP viability, primary screen (AID 461;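 active = Her2 level under about 52% in both replicate screens, with viability over 70% of control, limit read from the data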;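 as to Her2 level: lower value means less Her2 protein in the cells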;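 as to viability: percent of carrier control wells set as 100% viability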); details: SKBR3 Her2 protein level, 18-24 h, measured here: SKBR3 viability, ATP luminescence, at 10 µM
[10] = target: Receptor tyrosine-protein kinase erbB-2 (Homo sapiens) (UniProt P04626); experiment: as above; details: 18-24 h, at 10 µM, stronger effect = lower value
Sequence of Receptor tyrosine-protein kinase erbB-2 (Homo sapiens) (P04626 whole entry, looked up): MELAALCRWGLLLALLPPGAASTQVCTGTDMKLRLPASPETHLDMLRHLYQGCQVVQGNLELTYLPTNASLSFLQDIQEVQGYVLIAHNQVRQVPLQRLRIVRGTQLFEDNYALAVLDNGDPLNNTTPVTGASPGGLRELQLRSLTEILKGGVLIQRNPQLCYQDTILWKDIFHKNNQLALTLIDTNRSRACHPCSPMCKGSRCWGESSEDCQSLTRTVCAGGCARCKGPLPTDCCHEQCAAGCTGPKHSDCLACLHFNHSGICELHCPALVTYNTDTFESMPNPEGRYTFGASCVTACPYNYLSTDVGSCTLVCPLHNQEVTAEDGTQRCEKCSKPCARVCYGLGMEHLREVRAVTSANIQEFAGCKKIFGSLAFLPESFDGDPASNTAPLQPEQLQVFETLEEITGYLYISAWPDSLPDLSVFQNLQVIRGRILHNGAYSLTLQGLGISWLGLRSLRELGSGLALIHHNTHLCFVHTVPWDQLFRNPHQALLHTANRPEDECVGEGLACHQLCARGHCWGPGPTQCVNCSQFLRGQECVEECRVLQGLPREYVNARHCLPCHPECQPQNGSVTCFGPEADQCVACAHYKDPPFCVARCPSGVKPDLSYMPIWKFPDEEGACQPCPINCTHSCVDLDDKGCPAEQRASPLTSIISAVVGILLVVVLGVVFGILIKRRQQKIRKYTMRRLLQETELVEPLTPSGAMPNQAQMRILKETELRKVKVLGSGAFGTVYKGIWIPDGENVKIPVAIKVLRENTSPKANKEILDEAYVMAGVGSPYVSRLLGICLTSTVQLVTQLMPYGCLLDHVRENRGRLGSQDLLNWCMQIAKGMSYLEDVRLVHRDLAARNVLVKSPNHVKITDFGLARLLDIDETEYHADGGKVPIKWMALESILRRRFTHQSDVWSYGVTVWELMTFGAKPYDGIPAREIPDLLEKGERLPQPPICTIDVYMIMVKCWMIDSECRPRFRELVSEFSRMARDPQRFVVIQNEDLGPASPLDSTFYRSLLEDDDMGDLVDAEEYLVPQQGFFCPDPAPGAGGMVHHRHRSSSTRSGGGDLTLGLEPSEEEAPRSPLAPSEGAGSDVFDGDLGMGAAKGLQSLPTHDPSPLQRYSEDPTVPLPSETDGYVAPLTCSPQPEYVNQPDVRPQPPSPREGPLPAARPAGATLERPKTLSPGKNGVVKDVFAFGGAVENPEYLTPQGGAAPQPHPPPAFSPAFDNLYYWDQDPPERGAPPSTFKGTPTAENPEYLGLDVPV

[11] = reduced viability of SK-BR-3 breast cancer cells – cell-based, 24 h, human, pilot screen (AID 572;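 active = viability at or below 10% of carrier control in both of two separate runs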;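 also: compound exposure lasted between 18 and 24 h rather than exactly 24 h; 100% = carrier-treated control wells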); details: SK-BR-3 viability, CellTiter-Glo luminescence, at 10 µM, stronger effect = lower value
[12] = HUVEC growth inhibition – cell-based, human, primary screen (AID 575;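 active = viability at or below 30% in both replicate assays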;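 also: 100% = median of untreated cell wells with 0.1% DMSO on each plate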); details: HUVEC proliferation, CellTiter-Glo luminescence, 72 h; at 10 µM; stronger effect = lower value
[13] = H69AR cell proliferation blockers – human, duplicate replicates, primary screen (AID 580;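 active = viability at or under a set limit in both replicates, limit being median viability minus 3 SD, cut at about 48% in these data, passing the limit was not always enough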;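 also: 100% = mean luminescence of untreated wells and 0% = no signal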); details: H69AR lung tumor cells viability, ATP luminescence, 72 h; at 10 µM; stronger effect = lower value
[14] = MRP1 drug-resistance reversers in H69AR cells – cell-based, doxorubicin co-treatment, pilot screen (AID 601;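 active = viability loss from added drug above about 55%, and viability with drug at most 40%, in both replicates, limit read from the data, passing the limit was not always enough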); details: CellTiter-Glo, 72 h, at 10 µM; for differential viability (reversal): stronger effect = higher value
[15] = yeast transport mutant growth inhibition pilot in 384-well plates, post-Golgi transport modulator project (AID 636; in the data active = inhibition above about 31%); details: absorbance 615 nm, about 18 h, stronger effect = higher value
[16] = growth suppression of yeast trafficking mutant, preliminary HTS, modulators of trafficking downstream of Golgi apparatus project, 1536-format plate, OD 615 nm (AID 637; in the data active = inhibition above about 30%); details: yeast transport mutant growth, absorbance 615 nm, 18 h; stronger effect = higher value
[17] = H69AR cells + 2 uM doxorubicin, measured here: viability with 2 uM doxorubicin, stronger effect = lower value
[18] = H69AR cells, compound alone cytotoxicity

Row | Structure (SMILES) | growth inhibition [1] | growth inhibition [2] | viability increase [3] | viability [4] | viability [5] | inhibition [6] | RAM network inhibition [7] | inhibition [8] | viability [9] [%] | Her2 level [10] | viability [11] | viability [12] | viability [13] | differential viability (reversal) ([14]; H69AR cells + 2 uM doxorubicin) | viability [14, 17] [%] | viability [14, 18] [%] | inhibition [15] | inhibition [16]
1 | COc1ccc(N2C(=O)CC(N3CC=C(c4ccccc4)CC3)C2=O)cc1 (stereo not given) | -17.8% (inactive) | -0.61% (inactive) | 1.66% (inactive) | 101% (inactive) | 103% (inactive) | 0.145% (inactive) | 4.45% (inactive) |  |  |  |  |  |  |  |  |  |  | 
2 | CCCCn1c(C)c(C(=O)OCC)c2c(CN3CCOCC3)c(O)ccc21 | -15.6% (inactive) | -9.74% (inactive) | -6.39% (inactive) | 68.3% (inactive) | 72.6% (inactive) | -0.155% (inactive) | 2.5% (inactive) | 2% (inactive) | 110 | 92.5% (inactive) | 110% (inactive) | 58.5% (inactive) | 73.3% (inactive) | -6.07% (inactive) | 79.4 | 73.3 | -4.34% (inactive) | 4.33% (inactive)
3 | CN1C(=O)C(Cc2cccc3ccccc23)C(=O)N(C)C1=O | -20.9% (inactive) | -4.64% (inactive) | -2.39% (inactive) | 92.5% (inactive) | 89.7% (inactive) | 0.305% (inactive) | 1.47% (inactive) | 6% (inactive) | 73.5 | 94% (inactive) | 73.5% (inactive) | 95.4% (inactive) | 85.2% (inactive) | -7.14% (inactive) | 92.4 | 85.2 | -5.81% (inactive) | 0.98% (inactive)
4 | CCOc1ccc(C2SCC(=O)Nc3c2c(=O)[nH]n3C2CCCCCC2)cc1 (stereo not given) | -17.8% (inactive) | -3.29% (inactive) | -7.49% (inactive) | 97.7% (inactive) |  | 2.26% (inactive) | 4% (inactive) | 0% (inactive) | 110 | 108% (inactive) | 110% (inactive) | 63.8% (inactive) |  | 1.13% (inactive) | 57.2 | 58.3 | -5.2% (inactive) | -7.62% (inactive)
5 | O=P(OCC(F)(F)C(F)F)(N1CCCCC1)N1CCCCC1 | -8.86% (inactive) | -5.09% (inactive) | -0.61% (inactive) | 89% (inactive) | 95.5% (inactive) | 0.595% (inactive) | 3.2% (inactive) | 3% (inactive) | 104 | 108% (inactive) | 104% (inactive) | 106% (inactive) | 117% (inactive) | 17.1% (inactive) | 99.9 | 117 | 2.67% (inactive) | -7.9% (inactive)
6 | O=C(C(Cc1ccccc1)NS(=O)(=O)c1ccc(F)cc1)N1CCC2(CC1)OCCO2 (stereo not given) | -6.55% (inactive) | -17.2% (inactive) | -3.5% (inactive) | 95.4% (inactive) | 93.5% (inactive) | -0.725% (inactive) | 0.31% (inactive) | 0% (inactive) |  |  | 95% (inactive) | 94.2% (inactive) | 79% (inactive) | 15.6% (inactive) | 63.4 | 79 | -0.13% (inactive) | -0.16% (inactive)
7 | CCOC(=O)c1c(C)c(P(=S)(N2CCOCC2)N2CCOCC2)n(C)c1C | -22.4% (inactive) | -3.18% (inactive) | -3.92% (inactive) | 89.1% (inactive) | 87.1% (inactive) | 2.06% (inactive) | 2.36% (inactive) |  |  |  |  |  |  |  |  |  |  | 
8 | O/N=C1\CCC2CN(C3CCCCC3)CC2C1 (stereo not given) | 8.11% (inactive) | -1.4% (inactive) | -1.85% (inactive) | 109% (inactive) | 97.9% (inactive) | 0.775% (inactive) | 0.94% (inactive) |  |  |  |  |  |  |  |  |  |  | 
9 | O=c1c2ccccc2nc(-c2ccco2)n1-c1ccncc1 | -1.4% (inactive) | 3.59% (inactive) | 0.16% (inactive) | 91.8% (inactive) | 97.2% (inactive) | 0.635% (inactive) | -0.06% (inactive) |  |  |  |  |  |  |  |  |  |  | 
10 | c1cncc(C2CCCCN2Cc2ccc3c(c2)OCO3)c1 (stereo not given) | -6.18% (inactive) | -13% (inactive) | -0.84% (inactive) | 95.2% (inactive) | 94.3% (inactive) | 2.12% (inactive) | 4.3% (inactive) |  |  |  |  |  |  |  |  |  |  | 
11 | CCOC(=O)N(CC)c1ccc(C(O)(C(=O)OCC)C(F)(F)F)cc1 (stereo not given) | -2.74% (inactive) | -2.65% (inactive) | -0.35% (inactive) | 92.5% (inactive) | 95.3% (inactive) | 0.745% (inactive) | 0.46% (inactive) |  |  |  |  |  |  |  |  |  |  | 
12 | Cn1c(O)c(C=NCCc2c[nH]c3ccccc23)c(=O)n(C)c1=O | -0.425% (inactive) | -3.75% (inactive) | -2.67% (inactive) | 101% (inactive) | 91.4% (inactive) | 1.54% (inactive) | -0.15% (inactive) |  |  |  |  |  |  |  |  |  |  | 
